This is a sample that favours compounds with a hit; in the whole collection about 0.78% have one here.
PolyA inh – blocks polyadenylation in yeast reporter cells; S. cerevisiae SKY197-pL101 polyadenylation reporter, beta-gal luminescence; efflux-impaired pdr1/pdr3 knockout yeast; score 100 = 6 SD above DMSO; 300,000 tested, 0.02% active; activity score, % at 12 µM;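 active = lowest replicate activity score at least 50, where 100 means six control SD above control mean; inconclusive = lowest score under 50 but half or more replicates reach 50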;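 also: yeast exposed to compound for 9 h at 30 °C; higher score means more reporter readthrough which indicates perturbed polyadenylation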
GASC-1 inh – human JMJD2C demethylase inhibition. Q9H3R0. GST-JMJD2C(1-420) H3K9me3 demethylation, DELFIA europium. inhibition, % at 2.35 µM. 330,000 tested, 0.069% active;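 active = more than half of a compound's replicate wells show inhibition beyond 50%, single wells judged on their own value; inconclusive = some, but no more than half, of replicates pass 50% inhibition; inactive = no replicate passes 50% inhibition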;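 also: signal counts dimethyl H3K9 product captured on neutravidin plate; 0% = median of DMSO wells and 100% = 0.3 times that DMSO median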
V-ATPase pH – regulators of yeast V-ATPase proton transport | S. cerevisiae, pHLuorin cytosolic pH fluorescence | response, % at 10 µM | 350,000 tested, 0.37% active | AID 504577; in the data active = response mostly above about 7.3%, no sharp cut-off; inactive = mostly below about 5.4%; also: actives read high
CR mimetic SO – yeast age-related superoxide inhibition as caloric restriction mimetic. S. cerevisiae aged cells, superoxide DHE fluorescence; active compounds read low. superoxide response (% of plate mean), % at 10 µM. 330,000 tested, 0.18% active. AID 2690;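 active = superoxide response under a set limit, about three screen SD below normal, cut at about 65% in these data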;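 also: yeast aged for seven days with compound at 30 °C before DHE staining; 100% = average MFI of all compound-treated wells on the plate with controls excluded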
PKA-R2B activ – PKA-R2B complex activation; P22694+P31323; PKA-R2B holoenzyme dissociation, Cy5-IP20 fluorescence polarization; R2B truncated from residue 108, S112A mutant; 0% DMSO only, 100% 113 µM cGMP; activation, % at 11.4 µM; 340,000 tested, 0.079% active;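 active = activation above a cutoff set at the mean over all compounds plus 3 SD, cut at about 18% in these data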;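 also: higher means more holoenzyme dissociation and a rise in polarization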
Target sequence (P31323 whole entry, looked up, other chains not shown, the tested form may be a part): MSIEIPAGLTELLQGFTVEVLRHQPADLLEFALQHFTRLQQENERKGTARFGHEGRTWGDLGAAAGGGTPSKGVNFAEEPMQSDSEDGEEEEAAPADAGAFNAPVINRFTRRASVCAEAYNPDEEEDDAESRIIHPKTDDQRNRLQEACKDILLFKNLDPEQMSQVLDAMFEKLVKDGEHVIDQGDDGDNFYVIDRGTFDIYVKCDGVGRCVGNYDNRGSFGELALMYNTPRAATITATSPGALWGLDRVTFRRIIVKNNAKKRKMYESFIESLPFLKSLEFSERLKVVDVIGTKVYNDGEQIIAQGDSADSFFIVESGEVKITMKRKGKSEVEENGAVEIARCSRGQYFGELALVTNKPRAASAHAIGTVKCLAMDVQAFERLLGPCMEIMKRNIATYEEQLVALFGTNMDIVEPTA
PKA-R1A activ – activates the PKA-R1A holoenzyme complex; P00514+P68181; PKA-R1A dissociation, Cy5-IP20 fluorescence polarization; scaled: DMSO 0%, 113 µM cGMP 100%; activation, % at 11.4 µM; 340,000 tested, 0.083% active;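 active = percent activation above the mean of all tested compounds plus 3 SD, cut at about 19% in these data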;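 also: higher means more PKAc released from R1A so a rise in polarization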
V-ATPase pH SP – modulates yeast V-ATPase proton transport | S. cerevisiae pHLuorin cytosolic pH | 980 tested, 2% active | response, % at 10 µM | shares compounds with V-ATPase pH; in the data active = response above about 24%;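 also: plate controls were vehicle wells for no effect and positive control wells for full effect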
An asterisk follows results filed as active; u = inconclusive; x = no result shown.

SMILES	PolyA inh	GASC-1 inh	V-ATPase pH	CR mimetic SO	PKA-R2B activ	PKA-R1A activ	V-ATPase pH SP
Cc1cccc(N2C(=O)CN(Cc3sccc3C)C2=S)c1	1	0	-2	92	7	-11	x
O=C1C=C(NCc2ccc(Cl)cc2Cl)C2(CCCCC2)O1	-13	0	10*	85	8	-5	4
OCCN(CC#CC(O)(c1ccccc1)C1CCCCC1)CCO (stereo not given)	-16	7	-3	94	-6	8	x
CCO[C@H]1OC(C(=O)NC2CC2)=C[C@@H](c2c[nH]c3ccccc23)[C@@H]1CCCO	15	-14	2	103	11	-5	x
Cc1ccc(C(CNC(=O)c2ccco2)N2CCN(C)CC2)cc1 (stereo not given)	11	-4	3	109	2	-6	x
O=C(CN1CCc2ccccc2C1)Nc1ccccc1N1CCCCCC1	0	-5	16*	82	1	13	-1
COc1cc(OC)cc(C(=O)NNC(=O)CCc2ccccc2)c1	-2	-1	-1	109	-6	-11	x
CCOC(=O)Nc1ccc2c(c1)N(C(=O)CCN(CC)CC)c1ccccc1CC2	-19	4	7.8*	94	-11	-2	-3
CC1CN(C(=O)c2ccc(C(=O)c3ccccc3)cc2)CC(C)O1 (stereo not given)	2	0	11*	98	-6	-5	-2
COc1ccccc1N1CC(C(=O)Nc2ccccc2N2CCCC2)CC1=O (stereo not given)	4	0	7.6*	96	5	1	1
O=P(CCCCCCCCCP(=O)(c1ccccc1)c1ccccc1)(c1ccccc1)c1ccccc1	2	-4	0	95	-4	-5	x
COc1ccc(NS(=O)(=O)CC(C)C)c(OC)c1	-16	-5	11*	103	-7	-9	0
COc1cc(NC(=O)[C@@H](NC(=O)c2ccco2)C(C)C)c(OC)cc1NC(=O)c1ccccc1	7	17	-1	89	-7	10	x
Cc1nnc2sc(-c3ccc(NC(=O)CSc4ccc(Cl)cc4)cc3)nn12	-3	0	-6	89	-8	-4	x
COc1cc(CC(=O)NNC(=O)c2cc(C)oc2C)cc(OC)c1OC	-2	6	-4	97	-12	-14	x
S=C(NC1CCCCC1)N1CCN(c2ccccn2)CC1	16	-3	0	101	-7	4	x
Cc1cc(C)c2cccc(N)c2n1	-8	9	31*	111	9	1	0
O=C(/C=C/c1ccccc1[N+](=O)[O-])OCC(=O)c1ccccc1	-9	x	-2	107	1	1	x
CC1CN(C2CCN(C(=O)c3ccccc3)CC2)CC(C)O1 (stereo not given)	1	-1	9.3*	105	4	5	1
O=C(NC1CC(=O)N(c2cccc(F)c2)C1)N1CCN(C(=O)c2ccco2)CC1 (stereo not given)	-10	22	-1	100	-3	-6	x
Cc1onc(-c2ccccc2)c1C(=O)OCC(=O)Nc1ccccc1Cl	x	x	2	x	-9	1	x
Cc1ccccc1N1CCN(C2=NC(=O)/C(=C/c3cn[nH]c3-c3ccccc3)S2)CC1	1	6	8.3*	114	-4	5	-3
CC(OC(=O)c1ccco1)C(=O)Nc1ccc(Cl)cn1 (stereo not given)	7	-7	-4	121	3	3	x
Cc1nn(C)c(C)c1S(=O)(=O)N(CC(=O)Nc1nccs1)c1ccc(C(C)C)cc1	7	10	1	105	10	2	x
O=C(O)CC(CNS(=O)(=O)c1ccccc1)c1ccccc1 (stereo not given)	10	2	7.1*	91	9	1	-2
SMILES	PolyA inh	GASC-1 inh	V-ATPase pH	CR mimetic SO	PKA-R2B activ	PKA-R1A activ	V-ATPase pH SP
COC(C[C@@H](O)C[C@H](O)COCc1ccccc1)OC	21	u	31*	x	-4	-3	-1
O=C(CCCN1C(=O)/C(=C/c2ccccc2Cl)SC1=S)NNC(=O)c1ccccc1Cl	9	-5	10*	98	2	2	4
COc1ccc(CN2C(=O)c3ccccc3C2C(=O)NC2CCCC2)c(OC)c1 (stereo not given)	10	9	9.8*	91	0	-14	1
Cc1cc(C)nc(SCC(=O)NNC(=O)c2cccs2)n1	16	-3	-4	114	9	-12	x
COc1ccc(Cl)cc1NC(=S)NCCSc1ccc(C)cc1	7	2	7.6*	107	-11	-2	4
O=C(Nc1ccc(N2CCOCC2)cc1Cl)C1CCN(C(=O)OCc2ccccc2)CC1	0	2	10*	95	-7	-4	3
CCn1cc(Br)c(C(=O)Nc2nccs2)n1	1	-6	10*	86	-10	-9	0
CCCCN(C)CCCNC(=O)CN1C(=O)CSc2ccc(S(=O)(=O)N3CCOCC3)cc21	0	-1	9.5*	99	-3	2	1
CC1CCCC(C)N1C(=O)COC(=O)Cc1ccc(F)cc1 (stereo not given)	12	-8	1	104	-7	-10	x
O=C(O)CCNC(=O)CCCn1nnc2ccccc2c1=O	3	-6	-3	103	-6	-3	x
CC(C)(C)C(=O)Nc1ccccc1C(=O)NCCC(=O)Nc1ccccc1	-7	-2	11*	86	-3	-13	-1
O=C(NCCN1C(=O)S/C(=C\c2ccc(Cl)cc2)C1=O)c1ccc(F)c(S(=O)(=O)N2CCOCC2)c1	6	-11	9.5*	98	5	-5	-2
CC(C)NC(=O)NC(=O)COC(=O)c1ncc(Cl)c(Cl)c1Cl	6	13	-1	75	-6	2	x
C[C@@H]1CN([C@@H](C)CO)S(=O)(=O)c2ccc(Br)cc2O[C@@H]1CN(C)C(=O)c1ccncc1	x	x	5.2*	x	-7	7	-1
COc1cccc(/C=N/NC(=O)CCn2c3ccccc3c3ccccc32)c1	1	8	2	92	1	4	x
O=c1c2sc(-c3ccccc3)cc2nc2n1CCCCC2	-20	-12	3	101	-2	-10	x
COc1ccccc1CNC(=O)CNC(=O)c1ccc(Br)o1	9	0	0	124	-11	-1	x
CC(NC(=O)c1cc(Br)ccc1Cl)c1ccccc1 (stereo not given)	2	20	4	99	3	-11	x
COc1ccc(S(=O)(=O)N2CCN(Cc3c[nH]c4ccccc34)CC2)cc1	11	5	7.8*	96	0	-5	1
